Results: the supplement of paper PMC10849652
Of roughly 8,800 targets only a part is listed; those with a hit were picked by preference. About 0.5% of all pairs of compound and target were hits. Unmarked numbers belong to inactive results.

What was measured:
Experiment in all cases: log2 fold change, soluble protein after heating vs DMSO (PISA); higher = thermal stabilisation; K562 lysate, 10 uM; active = over 0.2 and 3.5 SD of the protein, either way, in both replicates (recomputed)
[1] = compound: C1=CC=C(C=C1)[C@H](COC2=CC3=C(C=C2)NC(=O)N3)NC(=O)C4=CC=CN(C4=O)CC5=CC(=C(C=C5)F)F
Method in brief: (§1)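 Pellets of K562 cells were dounce-homogenised in PBS pH 7.4 with 1 mM MgCl2, and the crude extract was held at 1 mg/mL protein for a 30 min treatment with 10 μM compound. Aliquots were heated for 3 min over 48°C-58°C and pooled before NP-40 was added to 0.5% at 4°C. The supernatant from 21,000xg for 90 min was quantified by TMTpro 16plex LC-MS/MS with channel sums equalised. Values are reported from duplicates as log-two fold change in thermal stability relative to solvent controls.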

[2] = compound: CC1=C(SC2=C1C(=N[C@H](C3=NN=C(N32)C)CC(=O)N)C4=CC=C(C=C4)Cl)C
Method in brief: as §1

[3] = compound: CC1=C2C(=CC=C1)N=C(N(C2=O)C3=CC=CC=C3C)CN4C=NC5=C(N=CN=C54)N
Method in brief: as §1

[4] = compound: Cc1sc2c(c1C)C(c1ccc(Cl)cc1)=N[C@@H](CC(=O)OC(C)(C)C)c1nnc(C)n1-2
Method in brief: as §1

[5] = compound: c1ccc([C@@H]2C[C@H]2NC2CCNCC2)cc1
Method in brief: as §1

Chain of UniProt Q5VU43 (Q5VU43 whole entry, looked up): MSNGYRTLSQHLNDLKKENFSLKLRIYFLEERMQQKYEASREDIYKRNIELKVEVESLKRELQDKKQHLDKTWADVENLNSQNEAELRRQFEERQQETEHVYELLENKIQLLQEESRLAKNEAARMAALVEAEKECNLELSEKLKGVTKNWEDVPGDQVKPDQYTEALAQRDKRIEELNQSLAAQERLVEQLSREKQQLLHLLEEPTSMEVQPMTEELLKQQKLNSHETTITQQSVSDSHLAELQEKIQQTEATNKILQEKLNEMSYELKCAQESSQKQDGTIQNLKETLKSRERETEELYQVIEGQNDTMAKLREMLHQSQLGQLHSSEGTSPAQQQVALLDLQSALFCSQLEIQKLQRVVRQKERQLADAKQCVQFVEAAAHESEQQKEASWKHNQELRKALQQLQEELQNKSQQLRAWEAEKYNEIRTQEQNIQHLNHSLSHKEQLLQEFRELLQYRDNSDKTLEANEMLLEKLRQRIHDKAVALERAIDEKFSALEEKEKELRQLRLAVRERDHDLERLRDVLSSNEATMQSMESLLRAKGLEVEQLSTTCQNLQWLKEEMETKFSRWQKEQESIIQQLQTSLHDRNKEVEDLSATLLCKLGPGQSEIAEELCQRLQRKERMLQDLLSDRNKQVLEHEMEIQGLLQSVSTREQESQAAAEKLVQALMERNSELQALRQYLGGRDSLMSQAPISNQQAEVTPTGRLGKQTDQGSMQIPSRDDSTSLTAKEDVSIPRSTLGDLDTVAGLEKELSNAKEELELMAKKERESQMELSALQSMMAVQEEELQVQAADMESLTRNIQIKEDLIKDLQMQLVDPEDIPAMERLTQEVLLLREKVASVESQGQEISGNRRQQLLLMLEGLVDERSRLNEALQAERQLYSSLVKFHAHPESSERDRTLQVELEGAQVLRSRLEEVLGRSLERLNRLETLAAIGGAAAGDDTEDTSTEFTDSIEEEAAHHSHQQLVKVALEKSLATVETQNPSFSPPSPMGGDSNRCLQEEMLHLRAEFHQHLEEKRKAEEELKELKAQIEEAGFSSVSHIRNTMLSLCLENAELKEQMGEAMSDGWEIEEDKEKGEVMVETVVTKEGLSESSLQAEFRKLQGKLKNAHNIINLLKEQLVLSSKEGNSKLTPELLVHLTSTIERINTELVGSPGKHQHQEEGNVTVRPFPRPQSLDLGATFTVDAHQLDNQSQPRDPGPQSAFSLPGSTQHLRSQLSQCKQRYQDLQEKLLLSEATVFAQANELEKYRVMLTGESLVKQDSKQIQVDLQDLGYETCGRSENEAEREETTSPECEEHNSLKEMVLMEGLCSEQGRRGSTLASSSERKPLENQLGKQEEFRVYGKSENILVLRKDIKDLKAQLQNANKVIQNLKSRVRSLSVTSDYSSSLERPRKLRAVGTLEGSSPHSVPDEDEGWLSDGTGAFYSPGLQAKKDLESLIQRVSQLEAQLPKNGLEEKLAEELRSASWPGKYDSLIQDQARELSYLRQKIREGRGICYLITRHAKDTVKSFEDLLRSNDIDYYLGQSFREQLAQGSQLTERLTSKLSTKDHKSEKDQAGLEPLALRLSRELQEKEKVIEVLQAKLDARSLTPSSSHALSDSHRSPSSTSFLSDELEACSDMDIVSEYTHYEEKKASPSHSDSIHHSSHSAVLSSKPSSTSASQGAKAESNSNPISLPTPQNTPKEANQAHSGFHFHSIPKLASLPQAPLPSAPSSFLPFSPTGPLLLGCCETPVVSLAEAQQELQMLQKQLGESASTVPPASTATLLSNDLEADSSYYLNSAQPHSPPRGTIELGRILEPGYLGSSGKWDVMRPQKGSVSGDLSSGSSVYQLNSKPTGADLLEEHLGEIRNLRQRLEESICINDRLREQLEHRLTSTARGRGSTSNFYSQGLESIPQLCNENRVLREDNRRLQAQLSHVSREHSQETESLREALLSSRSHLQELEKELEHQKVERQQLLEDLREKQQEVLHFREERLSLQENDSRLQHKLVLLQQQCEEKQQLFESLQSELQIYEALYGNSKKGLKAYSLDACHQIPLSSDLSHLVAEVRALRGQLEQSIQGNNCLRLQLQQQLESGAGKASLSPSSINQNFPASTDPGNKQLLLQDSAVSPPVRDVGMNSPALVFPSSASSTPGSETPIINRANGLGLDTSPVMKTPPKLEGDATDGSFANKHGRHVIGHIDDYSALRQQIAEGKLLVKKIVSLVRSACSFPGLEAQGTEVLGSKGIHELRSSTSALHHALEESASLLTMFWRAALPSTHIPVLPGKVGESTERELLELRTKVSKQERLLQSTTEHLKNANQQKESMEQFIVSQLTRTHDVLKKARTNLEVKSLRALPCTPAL
Chain of UniProt O94913 (O94913 whole entry, looked up): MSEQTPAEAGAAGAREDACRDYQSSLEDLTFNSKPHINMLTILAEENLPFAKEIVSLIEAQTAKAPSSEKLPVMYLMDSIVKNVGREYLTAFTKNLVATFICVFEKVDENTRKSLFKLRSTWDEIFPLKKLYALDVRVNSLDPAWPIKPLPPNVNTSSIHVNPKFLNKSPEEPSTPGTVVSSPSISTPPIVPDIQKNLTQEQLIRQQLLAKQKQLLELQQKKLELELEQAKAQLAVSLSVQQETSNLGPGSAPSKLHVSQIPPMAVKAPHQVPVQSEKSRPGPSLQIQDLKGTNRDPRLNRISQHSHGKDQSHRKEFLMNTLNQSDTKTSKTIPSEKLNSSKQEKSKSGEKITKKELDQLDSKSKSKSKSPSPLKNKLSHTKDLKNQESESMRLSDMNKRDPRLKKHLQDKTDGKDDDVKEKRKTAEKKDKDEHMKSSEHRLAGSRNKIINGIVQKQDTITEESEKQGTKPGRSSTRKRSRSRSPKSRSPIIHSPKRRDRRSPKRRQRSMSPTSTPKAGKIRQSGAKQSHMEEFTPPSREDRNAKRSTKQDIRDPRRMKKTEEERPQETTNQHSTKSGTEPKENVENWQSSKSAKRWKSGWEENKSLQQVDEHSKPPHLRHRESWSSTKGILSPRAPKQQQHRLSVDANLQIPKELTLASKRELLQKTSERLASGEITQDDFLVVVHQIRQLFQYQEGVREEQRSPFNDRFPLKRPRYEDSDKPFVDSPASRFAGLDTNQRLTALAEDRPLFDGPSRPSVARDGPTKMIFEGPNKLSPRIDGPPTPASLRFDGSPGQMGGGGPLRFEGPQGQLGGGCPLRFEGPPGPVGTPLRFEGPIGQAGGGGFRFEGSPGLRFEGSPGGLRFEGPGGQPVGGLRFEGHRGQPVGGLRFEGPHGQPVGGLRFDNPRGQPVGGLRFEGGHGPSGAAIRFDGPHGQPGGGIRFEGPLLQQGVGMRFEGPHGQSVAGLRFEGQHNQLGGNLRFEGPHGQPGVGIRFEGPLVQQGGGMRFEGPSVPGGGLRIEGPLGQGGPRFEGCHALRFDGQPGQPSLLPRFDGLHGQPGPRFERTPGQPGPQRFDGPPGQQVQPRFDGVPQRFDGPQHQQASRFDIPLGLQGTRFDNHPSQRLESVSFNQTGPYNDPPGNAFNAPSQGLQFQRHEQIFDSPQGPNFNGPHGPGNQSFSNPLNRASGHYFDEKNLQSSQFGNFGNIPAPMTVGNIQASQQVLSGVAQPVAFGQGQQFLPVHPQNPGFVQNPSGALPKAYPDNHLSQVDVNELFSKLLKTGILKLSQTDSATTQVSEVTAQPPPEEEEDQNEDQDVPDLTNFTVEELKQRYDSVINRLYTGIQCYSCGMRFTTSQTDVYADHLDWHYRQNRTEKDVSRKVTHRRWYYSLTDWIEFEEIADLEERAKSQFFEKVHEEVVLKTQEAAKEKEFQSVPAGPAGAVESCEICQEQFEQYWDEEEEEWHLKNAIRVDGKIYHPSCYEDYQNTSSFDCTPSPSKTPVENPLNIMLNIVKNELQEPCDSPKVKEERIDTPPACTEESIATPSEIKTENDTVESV
Chain of UniProt P28065 (P28065 whole entry, looked up): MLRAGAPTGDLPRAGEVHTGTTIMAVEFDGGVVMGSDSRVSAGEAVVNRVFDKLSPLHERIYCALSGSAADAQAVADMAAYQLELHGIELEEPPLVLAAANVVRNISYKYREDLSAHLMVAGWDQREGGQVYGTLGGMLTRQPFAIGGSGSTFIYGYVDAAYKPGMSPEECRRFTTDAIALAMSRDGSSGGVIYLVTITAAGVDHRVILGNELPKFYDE
Chain of UniProt Q8TD55 (Q8TD55 whole entry, looked up): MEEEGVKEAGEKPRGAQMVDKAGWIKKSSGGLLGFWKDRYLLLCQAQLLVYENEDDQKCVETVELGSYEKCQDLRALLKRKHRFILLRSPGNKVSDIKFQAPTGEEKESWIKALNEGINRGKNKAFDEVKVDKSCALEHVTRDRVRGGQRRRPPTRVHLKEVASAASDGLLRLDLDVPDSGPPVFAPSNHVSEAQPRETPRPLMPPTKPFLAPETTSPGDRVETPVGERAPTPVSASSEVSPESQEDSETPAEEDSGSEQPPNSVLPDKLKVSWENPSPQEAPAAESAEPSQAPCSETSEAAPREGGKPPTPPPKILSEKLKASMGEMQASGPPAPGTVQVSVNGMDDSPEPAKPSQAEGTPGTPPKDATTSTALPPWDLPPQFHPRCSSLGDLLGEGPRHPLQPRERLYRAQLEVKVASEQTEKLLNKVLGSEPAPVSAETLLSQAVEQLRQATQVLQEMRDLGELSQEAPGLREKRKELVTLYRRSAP
Chain of UniProt P48426 (P48426 whole entry, looked up): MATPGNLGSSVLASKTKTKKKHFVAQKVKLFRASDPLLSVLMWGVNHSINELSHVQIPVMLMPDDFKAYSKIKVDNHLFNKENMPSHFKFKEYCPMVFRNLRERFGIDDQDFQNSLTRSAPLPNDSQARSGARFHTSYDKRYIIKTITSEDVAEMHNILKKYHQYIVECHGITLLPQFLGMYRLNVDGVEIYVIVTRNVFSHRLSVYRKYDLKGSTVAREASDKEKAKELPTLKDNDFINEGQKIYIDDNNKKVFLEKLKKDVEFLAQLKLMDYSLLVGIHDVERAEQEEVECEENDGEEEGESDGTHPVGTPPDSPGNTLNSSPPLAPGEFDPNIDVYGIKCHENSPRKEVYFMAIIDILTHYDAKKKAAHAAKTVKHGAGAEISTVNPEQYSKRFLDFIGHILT

Target | log2 fold change [1] | log2 fold change [2] | log2 fold change [3] | log2 fold change [4] | log2 fold change [5]
PRKCA (UniProt P17252) | 0.01 | -0.012 | -0.061 | 0.021 | 0.089
PTK2 (UniProt Q05397) | 0.006 | -0.027 | -0.003 | 0.023 | -0.131
PELO (UniProt Q9BRX2) | -0.014 | 0.05 | 0.034 | 0.087 | 0.27
PDE4DIP isoform 4 (UniProt Q5VU43) | -0.102 | 0.154 | 0.018 | -0.016 | -0.015
PCBP3 (UniProt P57721) | -0.028 | 0.014 | -0.026 | 0.021 | 0
PRC1 (UniProt O43663) | 0.089 | 0.037 | 0.026 | 0.03 | 0.043
POLR2B (UniProt P30876) | -0.021 | 0.024 | 0.019 | 0.021 | 0.013
PHOSPHO2 (UniProt Q8TCD6) | -0.029 | 0.02 | 0.046 | -0.053 | 0.061
PFDN2 (UniProt Q9UHV9) | 0.044 | -0.055 | -0.016 | -0.008 | 0.063
PPOX (UniProt P50336) | 0.579 (active) | 0.012 | -0.009 | -0.02 | -0.023
PLEKHO2 (UniProt Q8TD55) | -0.158 | 0.077 | -0.076 | -0.107 | 0.043
PGLS (UniProt O95336) | -0.063 | -0.06 | 0.094 | -0.04 | 0.095
PRPF38A (UniProt Q8NAV1) | 0.034 | -0.055 | -0.08 | -0.024 | -0.133
PCF11 (UniProt O94913) | -0.135 | 0.018 | 0.022 | 0.008 | 0.079
POLR2G (UniProt P62487) | 0.018 | 0.021 | -0.003 | 0.007 | -0.108
POLR2M (UniProt P0CAP2) | 0.026 | -0.005 | 0.025 | 0.024 | 0.005
PRKCSH (UniProt P14314) | 0 | -0.002 | -0.017 | 0.041 | 0.021
PIR (UniProt O00625) | -0.013 | 0.017 | 0.026 | 0.009 | 0.06
PSMB9 (UniProt P28065) | 0.074 | 0.159 | 0.111 | -0.095 | -0.013
PTMA (UniProt P06454) | 0.015 | 0.018 | 0.01 | -0.004 | 0.241
PPP2R5C isoform 5 (UniProt Q13362) | -0.068 | 0.011 | -0.02 | -0.024 | 0.071
PIP4K2B (UniProt P78356) | -0.063 | -0.078 | -0.014 | 0.036 | -0.108
PIP4K2A (UniProt P48426) | -0.093 | -0.053 | -0.041 | -0.05 | -0.106
PLA2G4B isoform 6 (UniProt P0C869) | -0.003 | 0.024 | -0.052 | 0.099 | -0.019
